Experimental data as given in PubChem BioAssay.
Records with an inconclusive call do not appear. Calls of active or inactive are those of the source. Cut-off read from the data, not from the text of the source, unless noted: active = response above about 15%; inactive = the rest.

How the values were obtained:
[1] = yeast TOR pathway RPL19A-GFP modulators, primary screen, cell-based, S. cerevisiae, multiplex flow cytometry (AID 1862; in the data active = percent of DMSO control GFP below about 86%;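 note: lower values mimic rapamycin by blocking the RPL19A rise seen in DMSO cells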); settings: S. cerevisiae RPL19A-GFP strain, flow cytometry fluorescence, 3 h; at 10 µM; stronger effect = lower value
[2] = modulators of MEP2-GFP levels in yeast, primary screen, S. cerevisiae, multiplex flow cytometry (AID 1867;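 active = GFP response, as percent of the DMSO control, above the screen-wide mean plus 3 SD, about 139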;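 note: median GFP channel fluorescence of barcode-gated MEP2-GFP cells measured by flow cytometry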); settings: S. cerevisiae MEP2-GFP strain, 3 h, at 10 µM, stronger effect = higher value, 100% means same as DMSO wells
[3] = modulators of CIT2-GFP expression in yeast, primary screen, S. cerevisiae, GFP fusion, multiplex flow cytometry (AID 1870;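 active = percent response above a set limit, the screen-wide mean plus 3 SD, cut at about 130% in these data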;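 note: barcoded CIT2-GFP strain pooled with four other GFP strains with rapamycin as positive control; median GFP fluorescence per well over plate mean of DMSO wells so 100% = DMSO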); settings: 3 h, at 10 µM, stronger effect = higher value
[4] = modulators of LAP4-GFP expression in yeast, primary screen, S. cerevisiae, multiplex flow cytometry (AID 1873;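 active = GFP signal, as percent of the solvent control, above the screen mean plus 3 SD, about 149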); settings: 3 h, at 10 µM, stronger effect = higher value
[5] = modulators of AGP1-GFP expression in yeast TOR pathway, primary screen, cell-based, multiplex flow cytometry, S. cerevisiae (AID 1887;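 active = GFP signal above the screen-wide mean plus 3 SD, that is over about 124.5% of the solvent control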;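 note: AGP1-GFP fusion strain of S. cerevisiae within a five-strain barcoded multiplex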); settings: 3 h, at 10 µM, stronger effect = higher value
[6] = inhibitors of CD8+ T cell-vesicle binding, pilot screen, LFA-1/ICAM-1 modulator project, MLPCN validation set, flow cytometry (AID 2523;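 active = response below a set limit, under 55% cells CD8-positive and vesicle-bound, and CD8 cells' 90th-percentile brightness under 279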;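 for vesicle binding response: mean PE anti-B7-1 fluorescence of CD8+ cells relative to row control; 100% = QL9-loaded vesicles with DMSO vehicle in the same plate row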); settings: 2C mouse CD8+ T cells, at 7 µM, stronger effect = lower value; double positive events: measured here: CD8+/vesicle+ event percentage
[7] = target: Integrin beta-1 (Homo sapiens) + Integrin alpha-4 (Homo sapiens) (UniProt P13612+P05556); experiment: inhibition of HUTS-21 binding to VLA-4, pilot screen, VLA-4 allosteric modulator project, U937 cells, HUTS-21 mAb, flow cytometry, validation set (AID 2674;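 active = inhibition above 50%, about 3 SD of the validation set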;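 note: antibody binding induced by the VLA-4 ligand LDV present at three times its Kd; 0% = LDV ligand with antibody and no compound and 100% = antibody without LDV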); settings: HUTS-21 LIBS mAb binding, at 6.7 µM, stronger effect = higher value, binding induced by LDV ligand
Chain of Integrin beta-1 (Homo sapiens) + Integrin alpha-4 (Homo sapiens) (P05556 whole entry, looked up): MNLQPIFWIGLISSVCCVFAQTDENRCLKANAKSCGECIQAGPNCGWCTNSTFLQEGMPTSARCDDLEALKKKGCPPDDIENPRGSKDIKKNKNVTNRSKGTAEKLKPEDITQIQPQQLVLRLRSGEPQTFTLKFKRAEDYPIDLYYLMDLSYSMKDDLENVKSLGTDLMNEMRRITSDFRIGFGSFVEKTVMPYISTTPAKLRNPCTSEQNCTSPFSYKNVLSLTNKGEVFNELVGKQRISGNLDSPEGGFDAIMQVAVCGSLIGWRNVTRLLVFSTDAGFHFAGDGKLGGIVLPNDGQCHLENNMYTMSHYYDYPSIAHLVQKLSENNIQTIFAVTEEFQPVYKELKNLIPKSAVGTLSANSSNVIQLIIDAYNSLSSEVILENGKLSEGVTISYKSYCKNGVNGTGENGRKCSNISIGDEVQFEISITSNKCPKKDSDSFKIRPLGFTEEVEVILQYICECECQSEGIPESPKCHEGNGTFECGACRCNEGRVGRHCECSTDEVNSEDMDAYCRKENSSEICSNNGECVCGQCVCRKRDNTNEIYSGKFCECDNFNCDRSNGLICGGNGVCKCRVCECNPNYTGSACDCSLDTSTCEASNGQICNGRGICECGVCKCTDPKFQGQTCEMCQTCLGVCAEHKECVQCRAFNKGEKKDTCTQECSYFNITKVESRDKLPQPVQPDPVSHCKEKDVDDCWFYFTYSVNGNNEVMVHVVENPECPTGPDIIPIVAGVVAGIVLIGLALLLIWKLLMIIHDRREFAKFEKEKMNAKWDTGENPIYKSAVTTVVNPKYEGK
Chain of Integrin beta-1 (Homo sapiens) + Integrin alpha-4 (Homo sapiens) (P13612 whole entry, looked up): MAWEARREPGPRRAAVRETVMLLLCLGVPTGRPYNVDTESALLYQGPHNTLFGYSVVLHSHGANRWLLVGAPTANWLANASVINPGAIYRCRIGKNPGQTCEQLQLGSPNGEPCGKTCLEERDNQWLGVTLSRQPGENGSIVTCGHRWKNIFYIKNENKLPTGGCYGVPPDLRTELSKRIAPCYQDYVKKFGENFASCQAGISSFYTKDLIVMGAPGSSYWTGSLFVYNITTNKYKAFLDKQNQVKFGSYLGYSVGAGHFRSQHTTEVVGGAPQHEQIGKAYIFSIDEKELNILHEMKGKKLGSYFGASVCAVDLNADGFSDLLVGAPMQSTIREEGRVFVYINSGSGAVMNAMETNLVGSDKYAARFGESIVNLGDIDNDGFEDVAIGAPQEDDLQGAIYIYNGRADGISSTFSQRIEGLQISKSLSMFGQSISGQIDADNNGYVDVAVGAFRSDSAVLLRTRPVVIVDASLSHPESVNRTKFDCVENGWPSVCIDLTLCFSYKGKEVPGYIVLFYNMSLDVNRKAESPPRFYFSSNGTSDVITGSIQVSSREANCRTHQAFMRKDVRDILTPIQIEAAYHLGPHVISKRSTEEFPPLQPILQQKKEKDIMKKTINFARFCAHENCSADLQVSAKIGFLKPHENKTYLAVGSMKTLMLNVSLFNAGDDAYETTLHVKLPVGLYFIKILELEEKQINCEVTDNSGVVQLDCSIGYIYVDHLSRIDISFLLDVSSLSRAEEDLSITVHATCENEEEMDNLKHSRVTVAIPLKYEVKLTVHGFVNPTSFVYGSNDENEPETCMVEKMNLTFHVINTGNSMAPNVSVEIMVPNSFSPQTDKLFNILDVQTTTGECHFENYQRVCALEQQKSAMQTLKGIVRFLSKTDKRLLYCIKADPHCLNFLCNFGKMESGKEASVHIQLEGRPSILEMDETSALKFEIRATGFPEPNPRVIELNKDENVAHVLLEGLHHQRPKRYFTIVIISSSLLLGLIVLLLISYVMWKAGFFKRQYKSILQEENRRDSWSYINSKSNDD

[8] = superoxide lowering in aged yeast cells, pilot screen, validation compound set (AID 2706;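 active = superoxide response below 65% of plate, a cut near 3 SD across the whole screen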;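 note: yeast exposed to compound for one week at 30 degrees C before staining; 100% = mean of all compound wells on the same plate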); settings: S. cerevisiae aging, superoxide DHE fluorescence; at 10 µM; stronger effect = lower value
[9] = target: Beta-adrenergic receptor kinase 1 (Homo sapiens) (UniProt P25098); experiment: GRK2 binders displacing RNA aptamer, biochemical, validation, human GRK2, bead flow cytometry (AID 488806;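 active = aptamer binding inhibition above 30%, about 3 SD of noise from non-fluorescent compounds; inactive = inhibition at or below 30%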); settings: bead-bound GRK2, FAM-aptamer displacement, at 10 µM, stronger effect = higher value
Chain of Beta-adrenergic receptor kinase 1 (Homo sapiens) (P25098 whole entry, looked up): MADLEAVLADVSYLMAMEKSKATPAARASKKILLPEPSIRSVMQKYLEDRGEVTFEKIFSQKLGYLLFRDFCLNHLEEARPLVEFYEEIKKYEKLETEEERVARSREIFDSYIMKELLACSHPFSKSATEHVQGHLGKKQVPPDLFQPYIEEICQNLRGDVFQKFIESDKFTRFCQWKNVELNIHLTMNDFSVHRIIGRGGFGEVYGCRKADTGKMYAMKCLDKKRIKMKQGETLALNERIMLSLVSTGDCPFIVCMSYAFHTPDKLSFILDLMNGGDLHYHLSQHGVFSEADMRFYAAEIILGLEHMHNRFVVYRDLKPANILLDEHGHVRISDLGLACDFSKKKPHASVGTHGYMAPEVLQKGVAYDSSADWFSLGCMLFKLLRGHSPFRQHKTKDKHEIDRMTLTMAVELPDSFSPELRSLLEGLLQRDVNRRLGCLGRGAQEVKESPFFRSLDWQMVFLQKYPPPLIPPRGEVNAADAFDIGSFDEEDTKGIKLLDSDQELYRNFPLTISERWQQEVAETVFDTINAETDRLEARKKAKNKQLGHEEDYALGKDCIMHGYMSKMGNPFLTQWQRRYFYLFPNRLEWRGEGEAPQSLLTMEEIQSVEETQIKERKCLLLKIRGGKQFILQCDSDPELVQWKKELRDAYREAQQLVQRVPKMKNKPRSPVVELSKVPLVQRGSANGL

[10] = target: Beta-2 adrenergic receptor (Homo sapiens) (UniProt P07550); experiment: beta2AR agonists driving receptor internalization, pilot screen, cell-based, FAP fluorogen, flow cytometry, validation set (AID 504459;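 active = percent response above 42, roughly 3 SD of non-fluorescent test compounds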;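 note: agonist-driven loss of surface beta2AR via internalization measured by FAP dye flow cytometry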); settings: Am2.2-beta2AR cells, FAP surface receptor flow cytometry; at 10 µM; stronger effect = higher value
Chain of Beta-2 adrenergic receptor (Homo sapiens) (P07550 whole entry, looked up): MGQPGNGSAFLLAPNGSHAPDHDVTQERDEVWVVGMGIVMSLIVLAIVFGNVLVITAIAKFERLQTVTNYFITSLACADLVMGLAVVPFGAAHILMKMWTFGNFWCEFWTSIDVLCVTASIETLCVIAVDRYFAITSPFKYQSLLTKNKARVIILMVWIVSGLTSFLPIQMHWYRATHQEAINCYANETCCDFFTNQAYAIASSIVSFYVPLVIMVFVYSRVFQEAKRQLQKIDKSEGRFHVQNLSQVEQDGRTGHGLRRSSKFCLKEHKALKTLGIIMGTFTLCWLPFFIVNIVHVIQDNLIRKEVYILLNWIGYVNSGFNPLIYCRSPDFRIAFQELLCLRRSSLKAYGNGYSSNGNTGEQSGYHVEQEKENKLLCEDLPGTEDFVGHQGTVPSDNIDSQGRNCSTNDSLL

[11] = target: AP-2 complex subunit beta (Homo sapiens) (UniProt P63010); experiment: inhibitors of arrestin peptide binding to AP2, pilot screen, biochemical, validation set, GST-AP2 beads, flow cytometry (AID 504541;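 active = inhibition above 54%, about 3 SD of non-fluorescent compounds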;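 note: AP2 carries R879A mutation and is captured from E. coli lysate; bead-bound FITC arrestin peptide fluorescence measuring arrestin peptide binding to AP2; 0% = DMSO wells and 100% = excess unlabeled arrestin peptide control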); settings: FITC arrestin peptide, at 10 µM, stronger effect = higher value, AP2 beta2 appendage fragment, R879A mutant
Chain of AP-2 complex subunit beta (Homo sapiens) (P63010 whole entry, looked up, the tested form may be a part, one chain of several): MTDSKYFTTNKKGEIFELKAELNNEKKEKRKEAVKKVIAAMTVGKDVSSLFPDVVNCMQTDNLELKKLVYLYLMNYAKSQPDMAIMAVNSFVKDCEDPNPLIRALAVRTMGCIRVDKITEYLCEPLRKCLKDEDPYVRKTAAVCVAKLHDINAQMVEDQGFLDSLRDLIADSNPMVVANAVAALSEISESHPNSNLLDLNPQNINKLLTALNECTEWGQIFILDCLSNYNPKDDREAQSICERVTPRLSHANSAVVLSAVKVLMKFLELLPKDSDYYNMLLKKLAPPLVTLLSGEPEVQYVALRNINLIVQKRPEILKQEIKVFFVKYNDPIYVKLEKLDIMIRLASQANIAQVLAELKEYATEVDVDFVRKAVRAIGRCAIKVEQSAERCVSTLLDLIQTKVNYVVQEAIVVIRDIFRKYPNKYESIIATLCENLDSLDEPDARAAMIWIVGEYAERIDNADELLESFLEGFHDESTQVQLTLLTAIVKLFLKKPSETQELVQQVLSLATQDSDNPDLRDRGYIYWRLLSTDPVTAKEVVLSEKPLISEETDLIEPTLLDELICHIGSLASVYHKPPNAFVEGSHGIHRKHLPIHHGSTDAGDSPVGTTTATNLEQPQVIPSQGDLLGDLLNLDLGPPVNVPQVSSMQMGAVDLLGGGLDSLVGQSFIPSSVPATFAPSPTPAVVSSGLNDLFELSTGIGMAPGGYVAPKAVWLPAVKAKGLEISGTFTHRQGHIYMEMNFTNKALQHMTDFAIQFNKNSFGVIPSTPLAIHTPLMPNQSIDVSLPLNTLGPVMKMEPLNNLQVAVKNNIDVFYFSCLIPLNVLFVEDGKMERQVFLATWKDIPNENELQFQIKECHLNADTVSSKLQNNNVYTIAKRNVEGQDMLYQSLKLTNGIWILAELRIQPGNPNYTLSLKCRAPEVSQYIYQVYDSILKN

[12] = yeast V-ATPase proton transport modulators, S. cerevisiae, pHLuorin, HTS validation (AID 504600);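 note: plate controls were DMSO for no effect and reference compound for full effect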; settings: S. cerevisiae pHLuorin cytosolic pH, at 10 µM, stronger effect = higher value
[13] = system: anti-desmoglein-3 scFv antibody binding to human DSG3; experiment: inhibitors of anti-DSG3 scFv binding to DSG3, pilot screen, biochemical, validation compound set, bead-based, flow cytometry (AID 588368;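 active = binding below the plate cutoff, the plate median minus 3 SD, with a reading above zero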;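 note: signal is the median channel fluorescence of bead-bound GFP antibody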); settings: Protein G beads, DSG3-Fc, scFv-GFP binding, at 10 µM, stronger effect = lower value
[14] = inhibitors of fungal efflux pumps CDR1, CDR2, MDR1, pilot screen, validation compound set, multiplex, phenotypic (AID 588506;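 active = efflux inhibition above 0.42, the validation set average plus 4 SD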;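 note: Nile Red retained in cells so higher fluorescence means more efflux inhibition; 0 = negative control wells and 1 = enniatin B 25 µM full block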); settings: S. cerevisiae pump-expressing triplex, Nile Red efflux flow cytometry; at 10 µM; stronger effect = higher value; the pumps come from Candida albicans
[15] = target: ATP-binding cassette sub-family B member 6 (Homo sapiens) (UniProt Q9NP58); experiment: ABCB6 transporter inhibitors, pilot screen, K562-ABCB6 cells, flow cytometry, validation set (AID 588550;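 active = inhibition above the screen-wide mean plus 3 SD, about 51%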;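 note: 0% = DMSO wells and 100% = benzethonium chloride 70 µM positive control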); settings: K562-ABCB6 porphyrin accumulation, 1 h, at 10 µM, stronger effect = higher value
Chain of ATP-binding cassette sub-family B member 6 (Homo sapiens) (Q9NP58 whole entry, looked up): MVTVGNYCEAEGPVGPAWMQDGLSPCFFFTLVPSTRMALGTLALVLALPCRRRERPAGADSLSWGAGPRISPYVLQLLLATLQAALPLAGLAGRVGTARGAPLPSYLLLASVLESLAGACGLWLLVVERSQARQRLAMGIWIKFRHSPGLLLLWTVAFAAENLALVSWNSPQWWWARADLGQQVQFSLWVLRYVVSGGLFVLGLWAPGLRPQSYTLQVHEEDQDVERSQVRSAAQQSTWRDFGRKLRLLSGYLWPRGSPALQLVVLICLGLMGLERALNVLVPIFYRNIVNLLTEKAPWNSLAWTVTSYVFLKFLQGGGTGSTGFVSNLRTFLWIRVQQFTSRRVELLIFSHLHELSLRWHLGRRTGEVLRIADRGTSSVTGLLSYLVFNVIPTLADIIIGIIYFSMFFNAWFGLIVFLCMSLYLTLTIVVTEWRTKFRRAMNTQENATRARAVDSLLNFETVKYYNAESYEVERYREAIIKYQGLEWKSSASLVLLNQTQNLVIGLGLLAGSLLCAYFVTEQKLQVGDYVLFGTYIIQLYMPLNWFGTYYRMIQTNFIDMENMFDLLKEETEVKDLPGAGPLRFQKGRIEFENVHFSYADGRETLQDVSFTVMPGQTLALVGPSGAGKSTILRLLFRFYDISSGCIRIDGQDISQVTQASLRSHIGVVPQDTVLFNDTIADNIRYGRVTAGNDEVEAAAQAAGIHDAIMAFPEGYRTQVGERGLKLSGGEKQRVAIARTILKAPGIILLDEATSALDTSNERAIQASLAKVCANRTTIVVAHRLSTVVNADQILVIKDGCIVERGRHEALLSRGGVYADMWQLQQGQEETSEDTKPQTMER

[16] = promoters of myeloid differentiation in arrested cells, primary screen, cell-based, GFP/MAC1 double positive, flow cytometry, validation set (AID 588685;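 active = differentiation response of at least 50%, scaled between solvent and reference control, from cells with both markers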;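 note: compound exposure lasts four days before antibody staining and flow analysis; 0% = DMSO wells and 100% = 5 µM fulvestrant positive control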); settings: ER-HoxA9 marrow cells, stronger effect = higher value, normalized: vehicle 0, fulvestrant 100

Compound | percent of DMSO control GFP [1] | GFP response vs DMSO [2] | percent response of DMSO control [3] | GFP response vs DMSO [4] | GFP response, % of DMSO [5] | double positive events [6] | vesicle binding response [6] | inhibition [7] | superoxide response (% of plate) [8] | aptamer binding inhibition [9] | response [10] | inhibition [11] | response [12] | binding (% of control) [13] | efflux inhibition (fraction of control) [14] | inhibition [15] | differentiation response [16]
O=C(COc1ccc2ccc(=O)oc2c1)c1ccccc1 | 91.1% (inactive) | 130% (inactive) | 102% (inactive) | 85.3% (inactive) | 88.4% (inactive) | 59.9% | 132% (inactive) | -8.09% (inactive) | 98.8% (inactive) | 1% (inactive) | -4.3% (inactive) | 14.3% (inactive) | -1.1% (inactive) | 97.6% (inactive) | 0.19 (inactive) | -10% (inactive) | -0.82% (inactive)
Cc1cccc2c(C(=O)O)cc(-c3cccnc3)nc12 | 104% (inactive) | 105% (inactive) | 95.4% (inactive) | 98% (inactive) | 101% (inactive) | 63.5% | 140% (inactive) | 3.7% (inactive) | 102% (inactive) | 0% (inactive) | -8.08% (inactive) | -0.94% (inactive) | 2.28% (inactive) | 95% (inactive) | -0.01 (inactive) | -3% (inactive) | 7.09% (inactive)
COc1cc(CNCc2ccc(OC)c(OC)c2OC)cc(OC)c1 | 105% (inactive) | 110% (inactive) | 105% (inactive) | 104% (inactive) | 112% (inactive) | 60.7% | 178% (inactive) | 33.8% (inactive) | 106% (inactive) | 2% (inactive) | -16% (inactive) | 64.9% (active) | 22.7% (active) | 102% (inactive) | 0 (inactive) | 1% (inactive) | -11.9% (inactive)
Cc1cc(OC(=O)CNC(=O)OC(C)(C)C)c2c(C)cc(=O)oc2c1 | 101% (inactive) | 105% (inactive) | 97.7% (inactive) | 108% (inactive) | 111% (inactive) | 62.2% | 460% (inactive) | 10.8% (inactive) | 107% (inactive) | 3% (inactive) | -17.2% (inactive) | 6.94% (inactive) | -0.27% (inactive) | 93.1% (inactive) | 0 (inactive) | 2% (inactive) | 3.88% (inactive)
COc1cccc2c(=O)c(C/C=C(/C)Cl)c(C)[nH]c12 | 107% (inactive) | 103% (inactive) | 101% (inactive) | 131% (inactive) | 108% (inactive) | 65.6% | 6720% (inactive) | 6.4% (inactive) | 107% (inactive) | 3% (inactive) | 3.25% (inactive) | -8.34% (inactive) | 3.49% (inactive) | 95.7% (inactive) | 0.01 (inactive) | 3% (inactive) | -16.8% (inactive)
CCc1cc2c(=O)c(-c3nc(C)cs3)coc2cc1OC(C)C(=O)NCCO (stereo not drawn) | 90.2% (inactive) | 129% (inactive) | 107% (inactive) | 86.4% (inactive) | 92.4% (inactive) | 62.3% | 143% (inactive) | 9.37% (inactive) | 95.6% (inactive) | 3% (inactive) | 8.19% (inactive) | -0.76% (inactive) | -0.12% (inactive) | 101% (inactive) | -0.2 (inactive) | 10% (inactive) | -4.09% (inactive)
CC(=O)NC(Cc1ccccc1)C(=O)OCC(=O)c1ccccc1 (stereo not drawn) | 96% (inactive) | 102% (inactive) | 88.6% (inactive) | 106% (inactive) | 100% (inactive) | 65.2% | 144% (inactive) | 9.1% (inactive) | 111% (inactive) | 3% (inactive) | -9.61% (inactive) | 9.32% (inactive) | 3.98% (inactive) | 105% (inactive) | 0 (inactive) | 6% (inactive) | -21.7% (inactive)
CCCCCCCCCC(=O)OCC(O)CO (stereo not drawn) | 105% (inactive) | 105% (inactive) | 102% (inactive) | 103% (inactive) | 93.4% (inactive) | 65.4% | 163% (inactive) | -10.8% (inactive) | 116% (inactive) | 4% (inactive) | -2% (inactive) | 59.4% (active) | -4.17% (inactive) | 96.3% (inactive) | 0.18 (inactive) | 5% (inactive) | 9.04% (inactive)
COc1ccc(CCNc2ncnc3c2[nH]c2cc(OC)c(OC)cc23)cc1OC | 97.2% (inactive) | 126% (inactive) | 111% (inactive) | 82.5% (inactive) | 98.7% (inactive) | 64% | 178% (inactive) | 0.64% (inactive) | 97.5% (inactive) | 2% (inactive) | 19.8% (inactive) | -1.78% (inactive) | 3.11% (inactive) | 101% (inactive) | -0.06 (inactive) | 10% (inactive) | -0.82% (inactive)
